From PubChem BioAssay (NCI)
This is part of a sample that, as a whole, favours compounds with a hit. Of some 83,000 tested, about 20% had one in any assay.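 96-well plates, one dose, 48 hours. Percent growth reported; active if below 10.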 Unmarked numbers belong to inactive results. Calls of active or inactive are those of the source.

test system: HL-60(TB) leukemia; assay: NCI-60 one-dose screen, 48 h (100 = growth as untreated, 0 = no growth, -100 = all killed); conditions: 10 µM unless noted

Compound | growth
CC1CC(O)CC(C)(C)C1 (stereo not given) | 80.8%
C=CCOc1ccc(N=NC(C#N)C#N)cc1 | 0.44% (active)
Cc1cc(C)nc(SC2=C(Nc3cccc(Cl)c3C)C(=O)N(Cc3ccccc3)C2=O)n1 | 10.4% [30 µM]
CCCCn1c(NC(C)=O)c(S(=O)(=O)c2ccccc2)c2nc3ccccc3nc21 | 88.5%
O=C(Nc1ccc2ncnc(Nc3ccc(Oc4cccc(F)c4)c(Cl)c3)c2c1)c1ccc(CN2CCOCC2)cc1 | -11.3% (active)
COc1ccc(C/C(=C(\C)c2ccc(OCCN3CCCC3)cc2)c2ccc(OCCN3CCCC3)cc2)cc1 | -58.1% (active)
CCc1nc2cc(/C=C/C(=O)NO)ccc2c(=O)n1CCc1ccc(OC)cc1 | 0.921% (active)
COc1ccc(C2CC(=O)Nc3c2c(C)nn3-c2nc3ccccc3[nH]2)cc1OC (stereo not given) | 31.9%
ClCC1(Cn2cnc3c(Cl)nc(Cl)nc32)COC1 | 91.6%
Cc1cc(N(CCCNc2ccnc3cc(Cl)ccc23)Cc2ccccn2)nc(N2CCCC2)n1 | 65.8%
Cc1nc(-n2[nH]c(=O)ccc2=O)sc1N=Nc1ccccc1 | 98%
CC(C)(C)n1cc(-c2ccnc(NCCNS(=O)(=O)c3ccc(C(F)(F)F)cc3)c2)c(-c2ccccc2)n1 | 83.9%
CCOC(=O)c1cc(C(=O)c2cc(OC)c(OC)c(OC)c2)n2ccc(-c3cc[n+](CC(=O)c4cc(OC)c(OC)c(OC)c4)cc3)cc12 | 32.9%
C=C1C(=O)O[C@H]2[C@H]1CC/C(CNC(=O)CCc1ccc(OC)cc1)=C\CC[C@@]1(C)O[C@@H]21 | 3.96% (active)
COC(=O)C(CCC(=O)CCl)N1C(=O)c2ccccc2C1=O (stereo not given) | 84.5%
CCCc1cc2cc(-n3nc(C)c4c3CC(C)(C)CC4=O)cc(NC3CCC(O)CC3)c2c(=O)[nH]1 (stereo not given) | 2.27% (active)
Oc1c(I)cc(I)cc1CN(Cc1ccccn1)Cc1ccccn1 | 2.58% (active)
Cn1cc(-c2csc(-c3c[nH]c4ccc(F)cc34)n2)c2cnccc21 | -59.4% (active)
COc1cc2c(cc1OC)C(C)N(S(N)(=O)=O)CC2 (stereo not given) | 72.2%
CN1CCN(c2ccc(-c3cc4c(Nc5ccc(F)c(Cl)c5)ncnn4c3)cn2)CC1 | 72.8%

Compound | growth
Clc1ccc2c(NC3CCC(NC4CCCCC4)CC3)ccnc2c1 (stereo not given) | 67.3%
COC(=O)Nc1ccc2ccc3c(NC(=O)OC)ccc4ccc1c2c43 (tested in a mixture with another compound) | 33.8%
OCCOSCCO | 99.1%
C=C1C(=O)O[C@H]2[C@H]1CC/C(Cn1cc(-c3ccc(F)cc3)nn1)=C\CC[C@@]1(C)O[C@@H]21 | -18.8% (active)
CC1=NCC2NC(=O)NC(C)=C12 (stereo not given) | 109%
O=C1Nc2ccc(C(=O)O)cc2/C1=N/c1nnc(Sc2ccccc2)s1 | 96.4%
CCNC(=O)Oc1ccc(/C(=C(/C)Cc2ccc(OC)cc2)c2ccc(OCCN(CC)CC)cc2)cc1 | 34.1%
c1ccc2sc(SCCCn3ccnc3)nc2c1 | 110%
COc1ccc2[nH]cc(-c3nc(-c4c[nH]c5c(Cl)nccc45)cs3)c2c1 | 36%
CCOC(=O)c1c(C)nc2c(c1N)CC(=O)N2Cc1ccc(F)cc1 | 83.5%
COc1ccc2c(c1)c(-c1nc(-c3c[nH]c4ccncc34)cs1)cn2C | -61.5% (active)
O=C(O)CNC(=O)CN1C(=O)c2ccccc2C1=O | 90.7%
NNc1ncnc2c1ncn2C1OC(CO)C(O)C1O (stereo not given) | 34.8%
COc1ccc(/C=C/c2nc(Nc3ccc(S(=O)(=O)Nc4cc(C)on4)cc3)c3ccccc3n2)cc1 | 80.9%
COc1ccc(/C=N/C2=C(C#N)C(c3ccc(OC)cc3)c3ccc4ccccc4c3O2)cc1 (stereo not given) | 63.4%
CCN(CC)CCCCCCNc1cccc2cc(Br)cnc12 | -51.7% (active)
CCN(CCN(C)C)C(=O)CNCc1cc(C(N)=O)ccn1 | 88.7%
CCn1cc(C(=O)O)c(=O)c2cc(F)c(N3CCN(S(=O)(=O)c4ccc(OC)c(OC)c4)CC3)cc21 | 91.3%
O=C1NC(=O)c2cc([N+](=O)[O-])cc3cccc1c23 | 135%
Cc1cn(C(C=O)OC(C=O)CO)c(=O)[nH]c1=O (stereo not given) | 103%
